Results on 1 sequence are retold here after article PMC7862700, “An all-to-all approach to the identification of sequence-specific readers for epigenetic DNA modifications on cytosine”.

Common to all, as to experiment: DAPPL (digital affinity profiling via proximity ligation, sequencing); 10 mM Tris-HCl pH 7.5, 50 mM NaCl, 1 mM DTT, 4% glycerol, room temperature, 30 min; GST-TFs on glutathione beads, 16-mer random dsDNA library, 0.1% formaldehyde crosslink after washing; high values mean tight binding
One test addresses T1, FEV (Homo sapiens, UniProt Q99581 1-238).
T1 sequence: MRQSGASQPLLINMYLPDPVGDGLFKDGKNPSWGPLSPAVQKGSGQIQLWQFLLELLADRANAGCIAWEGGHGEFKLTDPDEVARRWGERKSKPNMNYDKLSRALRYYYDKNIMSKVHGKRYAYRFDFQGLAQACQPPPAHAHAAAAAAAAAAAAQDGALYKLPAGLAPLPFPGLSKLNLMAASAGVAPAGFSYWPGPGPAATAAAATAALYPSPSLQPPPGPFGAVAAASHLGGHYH
As to conditions: protein: recombinant; tags: N-terminal GST; dsDNA, one strand shown. In short, it runs like this:
(§1)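 Binding signal is each hexamer's read frequency for a factor divided by its frequency in the tag-only sample. The factors were GST-fused human transcription factors from yeast, captured on glutathione beads, DNA-barcoded and pooled with that sample. Pools were incubated with 200 nmole of a random double-stranded 16-mer DNA library in Tris/NaCl/DTT/glycerol buffer at room temperature for 30 min, then washed, crosslinked with 0.1% formaldehyde, proximity-ligated with BsaI/T4 ligase (1 h, 37 °C), PCR-amplified and sequenced on an Illumina NextSeq500.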

The target of the next test is ETV5 (Homo sapiens, UniProt P41161 1-510). As to conditions: protein: recombinant; tags: N-terminal GST; dsDNA, one strand shown. Summed up: as §1
Sequence of ETV5 (P41161 whole entry): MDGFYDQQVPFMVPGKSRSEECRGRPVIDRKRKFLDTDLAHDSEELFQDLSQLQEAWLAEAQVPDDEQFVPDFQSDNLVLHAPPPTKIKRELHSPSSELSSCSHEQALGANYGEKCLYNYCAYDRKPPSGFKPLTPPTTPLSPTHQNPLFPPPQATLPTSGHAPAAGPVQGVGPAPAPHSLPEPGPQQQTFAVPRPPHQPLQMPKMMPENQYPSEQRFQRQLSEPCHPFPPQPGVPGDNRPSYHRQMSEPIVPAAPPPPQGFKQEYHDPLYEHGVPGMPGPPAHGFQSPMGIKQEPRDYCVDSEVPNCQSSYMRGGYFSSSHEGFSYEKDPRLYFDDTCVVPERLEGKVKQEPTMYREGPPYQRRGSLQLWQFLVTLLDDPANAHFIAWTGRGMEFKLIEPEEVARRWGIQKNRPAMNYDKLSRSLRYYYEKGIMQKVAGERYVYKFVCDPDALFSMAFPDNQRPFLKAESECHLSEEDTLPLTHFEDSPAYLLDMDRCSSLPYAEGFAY
The target in the next test is HSF1 (Homo sapiens, UniProt Q00613 1-529). As to conditions: protein: recombinant; tags: N-terminal GST; chain copies: 3; dsDNA, one strand shown. Summed up: as §1
Sequence of HSF1 (Q00613 whole entry): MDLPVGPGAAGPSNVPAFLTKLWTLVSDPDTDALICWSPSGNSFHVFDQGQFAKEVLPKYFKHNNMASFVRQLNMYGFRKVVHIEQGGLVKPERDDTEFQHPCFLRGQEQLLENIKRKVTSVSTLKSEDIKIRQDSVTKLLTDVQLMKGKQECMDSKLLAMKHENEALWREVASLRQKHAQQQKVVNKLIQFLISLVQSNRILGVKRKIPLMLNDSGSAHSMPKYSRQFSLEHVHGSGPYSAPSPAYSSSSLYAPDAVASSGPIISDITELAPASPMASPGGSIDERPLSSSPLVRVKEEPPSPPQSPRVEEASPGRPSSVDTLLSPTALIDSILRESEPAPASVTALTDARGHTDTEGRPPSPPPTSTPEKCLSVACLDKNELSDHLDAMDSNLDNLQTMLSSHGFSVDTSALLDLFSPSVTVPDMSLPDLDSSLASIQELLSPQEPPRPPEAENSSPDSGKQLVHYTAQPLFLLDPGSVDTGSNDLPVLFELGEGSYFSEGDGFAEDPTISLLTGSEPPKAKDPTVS
In the next test the target is T2, SPIC (Homo sapiens, UniProt Q8N5J4 1-248).
T2 sequence: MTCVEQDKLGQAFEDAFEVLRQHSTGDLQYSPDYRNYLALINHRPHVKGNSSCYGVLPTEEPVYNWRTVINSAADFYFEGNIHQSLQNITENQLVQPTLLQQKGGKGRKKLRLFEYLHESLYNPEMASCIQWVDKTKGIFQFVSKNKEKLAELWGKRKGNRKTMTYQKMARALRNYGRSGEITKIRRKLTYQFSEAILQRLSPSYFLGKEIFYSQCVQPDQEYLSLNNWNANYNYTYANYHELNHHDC
Conditions: protein: recombinant; tags: N-terminal GST; dsDNA, one strand shown. In short, it runs like this:
as §1

In another test the target is ELF4 (Homo sapiens, UniProt Q99607 1-663). Conditions: protein: recombinant; tags: N-terminal GST; dsDNA, one strand shown. In short, it runs like this:
as §1

For another test, the target named is T3, ELK4 (Homo sapiens, UniProt P28324-2 1-405).
T3 sequence: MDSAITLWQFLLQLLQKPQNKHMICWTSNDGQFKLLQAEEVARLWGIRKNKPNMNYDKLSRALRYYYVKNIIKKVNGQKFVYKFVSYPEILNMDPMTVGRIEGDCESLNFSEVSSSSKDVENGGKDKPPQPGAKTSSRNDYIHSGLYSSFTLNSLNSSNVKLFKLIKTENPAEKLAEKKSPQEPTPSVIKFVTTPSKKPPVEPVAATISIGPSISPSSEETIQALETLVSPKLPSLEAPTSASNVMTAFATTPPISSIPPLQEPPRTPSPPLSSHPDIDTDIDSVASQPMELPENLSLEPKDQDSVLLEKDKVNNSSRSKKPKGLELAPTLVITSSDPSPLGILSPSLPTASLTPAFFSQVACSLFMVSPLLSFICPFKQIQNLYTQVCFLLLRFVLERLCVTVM
Conditions: protein: recombinant; tags: N-terminal GST; dsDNA, one strand shown. In short, it runs like this: as §1

The target in another test is T4, ETV2 (Homo sapiens, UniProt O00321 1-342).
T4 sequence: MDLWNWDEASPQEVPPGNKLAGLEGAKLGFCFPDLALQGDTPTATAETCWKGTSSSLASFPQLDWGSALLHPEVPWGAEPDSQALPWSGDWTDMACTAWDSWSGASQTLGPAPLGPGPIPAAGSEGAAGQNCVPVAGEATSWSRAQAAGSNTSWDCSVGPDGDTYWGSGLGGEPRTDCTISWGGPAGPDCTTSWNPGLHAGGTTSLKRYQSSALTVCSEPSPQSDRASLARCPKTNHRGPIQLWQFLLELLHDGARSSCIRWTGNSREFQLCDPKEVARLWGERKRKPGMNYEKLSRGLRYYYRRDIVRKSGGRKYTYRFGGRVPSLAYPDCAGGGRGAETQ
Conditions: protein: recombinant; tags: N-terminal GST; dsDNA, one strand shown. Summed up: as §1

The next test addresses T5, ELF3 (Homo sapiens, UniProt P78545 1-371).
T5 sequence: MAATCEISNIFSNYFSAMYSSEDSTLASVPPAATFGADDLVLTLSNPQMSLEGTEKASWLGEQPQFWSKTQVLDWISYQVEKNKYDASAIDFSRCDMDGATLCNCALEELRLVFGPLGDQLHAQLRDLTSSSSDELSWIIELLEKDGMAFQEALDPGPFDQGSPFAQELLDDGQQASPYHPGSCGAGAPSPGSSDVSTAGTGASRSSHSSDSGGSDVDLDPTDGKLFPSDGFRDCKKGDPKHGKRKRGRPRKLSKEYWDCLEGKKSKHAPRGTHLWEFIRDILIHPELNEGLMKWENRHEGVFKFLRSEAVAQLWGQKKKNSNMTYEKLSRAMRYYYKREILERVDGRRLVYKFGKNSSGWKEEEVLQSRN
As to conditions: protein: recombinant; tags: N-terminal GST; dsDNA, one strand shown. In short, it runs like this:
as §1

A further test concerns the target CRX (Homo sapiens, UniProt O43186 1-299). As to conditions: protein: recombinant; tags: N-terminal GST; dsDNA, one strand shown. Summed up:
as §1

A further test addresses ETV1 (Homo sapiens, UniProt P50549 1-477). Conditions: protein: recombinant; tags: N-terminal GST; dsDNA, one strand shown. Summed up:
as §1

The next test concerns the target T6, ERF (Homo sapiens, UniProt P50548 1-548).
T6 sequence: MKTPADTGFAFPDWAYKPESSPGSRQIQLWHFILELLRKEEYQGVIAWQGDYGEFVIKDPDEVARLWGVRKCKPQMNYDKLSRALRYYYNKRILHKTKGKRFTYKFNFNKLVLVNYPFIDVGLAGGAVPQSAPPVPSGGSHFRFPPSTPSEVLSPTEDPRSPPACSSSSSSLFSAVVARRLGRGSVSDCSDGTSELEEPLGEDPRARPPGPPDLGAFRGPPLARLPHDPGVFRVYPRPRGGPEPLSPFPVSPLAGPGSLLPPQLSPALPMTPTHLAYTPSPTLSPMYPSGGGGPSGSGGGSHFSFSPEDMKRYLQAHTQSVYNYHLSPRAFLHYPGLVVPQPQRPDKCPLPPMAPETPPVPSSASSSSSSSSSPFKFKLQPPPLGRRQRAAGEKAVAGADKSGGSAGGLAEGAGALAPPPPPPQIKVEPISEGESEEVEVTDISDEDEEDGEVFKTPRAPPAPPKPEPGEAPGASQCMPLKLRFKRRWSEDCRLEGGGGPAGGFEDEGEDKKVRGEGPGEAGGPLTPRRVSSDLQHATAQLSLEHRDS
As to conditions: protein: recombinant; tags: N-terminal GST; dsDNA, one strand shown. Summed up:
as §1

The next test has as its target T7, ETV3L (Homo sapiens, UniProt Q6ZN32 1-361).
T7 sequence: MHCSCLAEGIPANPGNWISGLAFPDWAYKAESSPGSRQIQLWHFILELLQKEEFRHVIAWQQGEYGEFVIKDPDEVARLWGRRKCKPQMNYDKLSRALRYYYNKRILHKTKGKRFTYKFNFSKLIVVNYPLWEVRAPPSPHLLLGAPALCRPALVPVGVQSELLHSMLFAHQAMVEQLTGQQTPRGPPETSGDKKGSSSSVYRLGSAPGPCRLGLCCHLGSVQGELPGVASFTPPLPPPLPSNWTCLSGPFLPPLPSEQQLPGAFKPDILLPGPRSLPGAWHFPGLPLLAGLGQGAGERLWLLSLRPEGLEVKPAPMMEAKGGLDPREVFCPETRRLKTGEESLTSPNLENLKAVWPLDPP
As to conditions: protein: recombinant; tags: N-terminal GST; dsDNA, one strand shown. Summed up:
as §1

The target in another test is T8, ETS2 (Homo sapiens, UniProt P15036 1-469).
T8 sequence: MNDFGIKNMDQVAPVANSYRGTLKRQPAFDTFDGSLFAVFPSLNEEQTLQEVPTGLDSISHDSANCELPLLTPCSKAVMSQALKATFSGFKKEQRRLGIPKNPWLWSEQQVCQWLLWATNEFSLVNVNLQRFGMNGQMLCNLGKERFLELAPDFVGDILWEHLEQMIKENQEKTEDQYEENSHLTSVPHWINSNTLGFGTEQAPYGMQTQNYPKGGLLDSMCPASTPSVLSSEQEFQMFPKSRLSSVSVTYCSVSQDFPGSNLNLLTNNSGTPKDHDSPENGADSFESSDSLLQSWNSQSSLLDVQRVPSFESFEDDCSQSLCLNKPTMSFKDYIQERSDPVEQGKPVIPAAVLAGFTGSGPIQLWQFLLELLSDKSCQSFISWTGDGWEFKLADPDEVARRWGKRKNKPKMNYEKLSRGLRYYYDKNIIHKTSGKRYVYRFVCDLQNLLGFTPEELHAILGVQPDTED
Conditions: protein: recombinant; tags: N-terminal GST; dsDNA, one strand shown. Summed up:
as §1

A further test has as its target T9, SPDEF (Homo sapiens, UniProt O95238 1-335).
T9 sequence: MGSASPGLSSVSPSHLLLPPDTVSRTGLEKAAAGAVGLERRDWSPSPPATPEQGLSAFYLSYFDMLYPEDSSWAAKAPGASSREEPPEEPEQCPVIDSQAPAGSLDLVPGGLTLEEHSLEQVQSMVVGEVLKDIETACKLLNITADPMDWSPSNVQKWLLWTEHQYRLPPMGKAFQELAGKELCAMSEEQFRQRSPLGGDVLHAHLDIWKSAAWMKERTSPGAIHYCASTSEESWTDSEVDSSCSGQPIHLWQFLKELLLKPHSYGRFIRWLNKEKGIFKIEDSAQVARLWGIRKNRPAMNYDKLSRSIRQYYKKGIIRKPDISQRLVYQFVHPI
As to conditions: protein: recombinant; tags: N-terminal GST; dsDNA, one strand shown. Summed up: as §1

Another test addresses T10, ETV7 (Homo sapiens, UniProt Q9Y603 1-341).
T10 sequence: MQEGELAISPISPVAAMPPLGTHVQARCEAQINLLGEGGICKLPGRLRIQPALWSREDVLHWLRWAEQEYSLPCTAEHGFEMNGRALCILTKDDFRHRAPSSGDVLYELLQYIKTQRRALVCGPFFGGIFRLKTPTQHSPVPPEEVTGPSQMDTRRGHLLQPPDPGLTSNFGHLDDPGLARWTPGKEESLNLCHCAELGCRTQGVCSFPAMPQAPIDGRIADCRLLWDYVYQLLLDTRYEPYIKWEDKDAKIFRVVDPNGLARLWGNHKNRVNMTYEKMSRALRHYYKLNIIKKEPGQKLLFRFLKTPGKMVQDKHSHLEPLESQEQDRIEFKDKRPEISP
Conditions: protein: recombinant; tags: N-terminal GST; dsDNA, one strand shown. In short, it runs like this:
as §1

A further test addresses T11, ELF5 (Homo sapiens, UniProt Q9UKW6-2 1-255).
T11 sequence: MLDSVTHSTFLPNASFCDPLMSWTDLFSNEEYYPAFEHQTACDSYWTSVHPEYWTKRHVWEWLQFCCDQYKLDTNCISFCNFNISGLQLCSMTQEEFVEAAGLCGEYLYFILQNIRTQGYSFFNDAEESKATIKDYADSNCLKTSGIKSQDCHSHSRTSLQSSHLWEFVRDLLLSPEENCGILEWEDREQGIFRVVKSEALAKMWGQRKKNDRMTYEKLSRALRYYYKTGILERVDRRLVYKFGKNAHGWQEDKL
Conditions: protein: recombinant; tags: N-terminal GST; dsDNA, one strand shown. In short, it runs like this:
as §1

Another test addresses T12, ETV3 (Homo sapiens, UniProt P41162-2 1-143).
T12 sequence: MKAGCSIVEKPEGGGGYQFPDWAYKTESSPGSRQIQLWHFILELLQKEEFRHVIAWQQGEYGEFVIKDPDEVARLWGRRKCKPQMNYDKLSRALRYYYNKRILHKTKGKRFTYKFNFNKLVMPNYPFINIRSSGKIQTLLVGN
As to conditions: protein: recombinant; tags: N-terminal GST; dsDNA, one strand shown. Summed up: as §1

In a further test the target is ETV6 (Homo sapiens, UniProt P41212 1-452). As to conditions: protein: recombinant; tags: N-terminal GST; dsDNA, one strand shown. In short, it runs like this:
as §1

Sequence of ETV1 (P50549 whole entry): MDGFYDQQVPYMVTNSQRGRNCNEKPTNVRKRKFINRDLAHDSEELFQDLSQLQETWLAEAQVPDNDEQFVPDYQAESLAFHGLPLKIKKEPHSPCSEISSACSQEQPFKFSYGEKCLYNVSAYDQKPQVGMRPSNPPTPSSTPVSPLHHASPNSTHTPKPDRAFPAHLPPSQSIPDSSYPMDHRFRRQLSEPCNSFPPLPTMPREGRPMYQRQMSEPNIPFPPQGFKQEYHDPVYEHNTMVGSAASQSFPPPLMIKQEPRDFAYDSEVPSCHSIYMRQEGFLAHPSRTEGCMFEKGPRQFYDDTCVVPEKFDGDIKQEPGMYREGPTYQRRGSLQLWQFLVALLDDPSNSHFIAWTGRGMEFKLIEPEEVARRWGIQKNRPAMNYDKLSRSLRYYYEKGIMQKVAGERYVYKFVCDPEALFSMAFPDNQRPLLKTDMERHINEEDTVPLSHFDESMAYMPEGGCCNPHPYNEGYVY
Sequence of ELF4 (Q99607 whole entry): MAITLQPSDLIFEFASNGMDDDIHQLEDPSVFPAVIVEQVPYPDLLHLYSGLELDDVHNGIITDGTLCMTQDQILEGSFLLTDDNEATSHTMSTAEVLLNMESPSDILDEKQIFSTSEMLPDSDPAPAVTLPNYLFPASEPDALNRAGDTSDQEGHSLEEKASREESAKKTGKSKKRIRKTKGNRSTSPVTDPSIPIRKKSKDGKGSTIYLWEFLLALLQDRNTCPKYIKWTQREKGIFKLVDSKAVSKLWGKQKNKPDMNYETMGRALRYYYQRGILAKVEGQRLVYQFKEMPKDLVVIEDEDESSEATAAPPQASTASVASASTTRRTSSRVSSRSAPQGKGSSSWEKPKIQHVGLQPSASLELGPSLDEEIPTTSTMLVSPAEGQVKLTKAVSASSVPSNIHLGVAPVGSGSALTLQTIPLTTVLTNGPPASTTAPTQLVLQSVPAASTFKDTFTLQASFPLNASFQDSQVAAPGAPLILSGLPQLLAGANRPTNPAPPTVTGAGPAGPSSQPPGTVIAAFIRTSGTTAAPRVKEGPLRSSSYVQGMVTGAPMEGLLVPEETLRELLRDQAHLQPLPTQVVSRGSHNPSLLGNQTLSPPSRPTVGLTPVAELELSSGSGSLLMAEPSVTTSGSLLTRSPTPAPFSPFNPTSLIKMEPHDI
Sequence of ETV6 (P41212 whole entry): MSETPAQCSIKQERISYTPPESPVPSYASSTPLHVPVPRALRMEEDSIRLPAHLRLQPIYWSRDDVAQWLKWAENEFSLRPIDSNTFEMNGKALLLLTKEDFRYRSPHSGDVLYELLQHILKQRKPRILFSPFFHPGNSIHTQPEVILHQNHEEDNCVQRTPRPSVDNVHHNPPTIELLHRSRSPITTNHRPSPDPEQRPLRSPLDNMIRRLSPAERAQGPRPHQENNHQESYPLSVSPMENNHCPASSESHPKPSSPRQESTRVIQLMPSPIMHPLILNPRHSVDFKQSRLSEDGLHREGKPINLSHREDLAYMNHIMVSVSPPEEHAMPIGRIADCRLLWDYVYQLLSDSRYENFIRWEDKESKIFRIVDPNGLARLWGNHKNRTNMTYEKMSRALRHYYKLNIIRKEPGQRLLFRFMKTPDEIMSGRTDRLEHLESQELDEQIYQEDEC
Sequence of CRX (O43186 whole entry): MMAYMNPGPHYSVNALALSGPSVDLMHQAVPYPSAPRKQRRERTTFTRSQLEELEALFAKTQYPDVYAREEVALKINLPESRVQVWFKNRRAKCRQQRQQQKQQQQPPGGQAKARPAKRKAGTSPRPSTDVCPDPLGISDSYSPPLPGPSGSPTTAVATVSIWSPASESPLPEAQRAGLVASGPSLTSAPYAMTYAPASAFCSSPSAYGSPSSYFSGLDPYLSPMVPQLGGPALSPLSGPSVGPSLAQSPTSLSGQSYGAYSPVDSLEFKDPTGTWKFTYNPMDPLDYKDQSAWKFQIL

For TTATGG, the binding signal in the test with FEV was 1.33 fold enrichment (6-mer frequency, TF over GST control); with ETV5, 1.39 fold enrichment (6-mer frequency, TF over GST control); with HSF1, 1.74 fold enrichment (6-mer frequency, TF over GST control); with SPIC, 1.53 fold enrichment (6-mer frequency, TF over GST control); in the test with ELF4, 1.31 fold enrichment (6-mer frequency, TF over GST control); with ELK4, 1.24 fold enrichment (6-mer frequency, TF over GST control). In addition, the binding signal in the test with ETV2 was 1.45 fold enrichment (6-mer frequency, TF over GST control); in the test with ELF3 it was 1.53 fold enrichment (6-mer frequency, TF over GST control); with CRX, 2.62 fold enrichment (6-mer frequency, TF over GST control); in the test with ETV1, 1.41 fold enrichment (6-mer frequency, TF over GST control); with ERF, 1.31 fold enrichment (6-mer frequency, TF over GST control); with ETV3L, 1.32 fold enrichment (6-mer frequency, TF over GST control). Besides, the binding signal with ETS2 is 1.26 fold enrichment (6-mer frequency, TF over GST control); with SPDEF, 1.26 fold enrichment (6-mer frequency, TF over GST control); with ETV7, 1.36 fold enrichment (6-mer frequency, TF over GST control); in the test with ELF5, 1.28 fold enrichment (6-mer frequency, TF over GST control); with ETV3, 1.44 fold enrichment (6-mer frequency, TF over GST control); with ETV6, 1.35 fold enrichment (6-mer frequency, TF over GST control).
